In the library only some 6.1% were active in any assay of this set; here they are far more common.
M1 antagonist: blocks the rat M1 muscarinic receptor response to acetylcholine. P08482. B-score at 10 µM. 3.4% of 64,000 active. AID 628. CHO-M1 cells, Fluo-4 calcium, ACh EC80 antagonist mode; stronger effect = lower value;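 active means calcium fluorescence response, raw or row-and-column corrected B-score, differing from the plate sample mean either way at a set confidence level, mostly lower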
Target sequence (P08482 whole entry, looked up): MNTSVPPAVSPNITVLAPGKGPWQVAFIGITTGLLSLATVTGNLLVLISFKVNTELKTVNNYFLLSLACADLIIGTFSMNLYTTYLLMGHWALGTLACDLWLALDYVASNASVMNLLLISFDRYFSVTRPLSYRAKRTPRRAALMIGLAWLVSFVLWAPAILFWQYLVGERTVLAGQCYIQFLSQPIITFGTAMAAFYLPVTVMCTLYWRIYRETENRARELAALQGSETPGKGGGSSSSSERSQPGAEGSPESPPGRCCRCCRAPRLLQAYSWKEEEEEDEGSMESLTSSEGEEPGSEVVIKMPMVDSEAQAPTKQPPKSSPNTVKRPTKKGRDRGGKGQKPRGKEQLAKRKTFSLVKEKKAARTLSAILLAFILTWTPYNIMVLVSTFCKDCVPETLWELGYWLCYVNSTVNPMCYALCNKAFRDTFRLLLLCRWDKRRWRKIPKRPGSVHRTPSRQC
MMP13 inh: blocks human MMP13 activity. inhibition, % at 4 µM. AID 570. 0.07% of 65,000 active. MMP-13 fTHP FRET cleavage, Mca fluorescence;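 active means inhibition above the mean of compound-free control plate wells plus 3 SD, cut at about 14% in these data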;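 further: 0% = DMSO wells and 100% = wells with reference MMP-13 inhibitor after basal subtraction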
M1 agonist: M1 muscarinic receptor agonism; CHO-M1 cells, Fluo-4 calcium fluorescence, agonist mode; stronger effect = higher value; B-score at 10 µM; 3% of 64,000 active;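 active means fluorescence rise, raw or as B-score row- and column-corrected plate score, outside the 99.7% band of its plate's samples, either direction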
MKP-1 inh: blocks human MKP-1 phosphatase activity; inhibition, %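 (compounds tested at a single concentration somewhere between 10 and 100 µM)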; recombinant MKP-1, OMFP hydrolysis fluorescence; P28562; AID 374; 0.15% of 65,000 active;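 active means inhibition above about 50%, limit read from the data; inconclusive means inhibition over screen mean plus 3 SD, below that limit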;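 further: 0% = DMSO max control wells and 100% = wells with enzyme stopped by NaOH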
Hsp90 inh: displaces geldanamycin probe from tumor Hsp90; NCI-N417 lysate Hsp90, Cy3B-geldanamycin FP displacement; AID 429; inhibition, % at 30 µM; 0.35% of 64,000 active; P07900;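 active means inhibition above 50%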;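 further: 0% = tracer plus lysate wells and 100% = tracer alone without lysate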
Cdc25B inh: human M-phase inducer phosphatase 2 inhibition | inhibition, %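 (compounds tested at 10 µM final in the well)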 | recombinant Cdc25B, OMFP fluorescence Ex485/Em525 | P30305 | 0.1% of 65,000 active; in the data active means inhibition above about 50%
* = called active by the depositor.

For Cc1ccc(C(=O)Nc2cccc(C(=O)O)c2)cc1S(=O)(=O)N1CCCCC1 the results were M1 antagonist 1.2, MMP13 inh -2, M1 agonist 0, MKP-1 inh 8, Hsp90 inh 5 and Cdc25B inh -3.
Cc1ccc(C(=O)Nc2cccc(C(=O)NCc3ccccc3)c2)o1 was read as M1 antagonist -0.41, MMP13 inh -1, M1 agonist 3.1*, MKP-1 inh 9, Hsp90 inh -3 and Cdc25B inh -5.
Screening OCC#CCSc1nnc(-c2ccncc2)o1 returned M1 antagonist -2.2, MMP13 inh 3, M1 agonist -0.0047, MKP-1 inh 25, Hsp90 inh -1 and Cdc25B inh -1.
`CN(C)c1ccnc(SCc2ccccc2Cl)c1C#N` gave M1 antagonist -0.1, MMP13 inh 2, M1 agonist -0.61, MKP-1 inh 3, Hsp90 inh -1 and Cdc25B inh -21.
`Cc1ccc(C)c(SCC(=O)Nc2nnc(-c3ccccc3)o2)c1` gave M1 antagonist 0.0013, MMP13 inh 2, M1 agonist 17*, MKP-1 inh -3, Hsp90 inh -1 and Cdc25B inh -10.
Screening CCN(CC)C(=O)C(C)OC(=O)COc1ccc(Cl)cc1C (configuration not stated) returned M1 antagonist 1.9*, MMP13 inh 4, M1 agonist -0.37, MKP-1 inh -6, Hsp90 inh -7 and Cdc25B inh 0.
Screening CC(=O)CSc1ncnc2nc[nH]c12 returned M1 antagonist -0.026, MMP13 inh 3, M1 agonist 0.62, MKP-1 inh -35, Hsp90 inh -5 and Cdc25B inh -8.
`O=C(c1ccc(Cl)cc1)C1C2C(=O)N(c3ccccc3)C(=O)C2C2CCCN21` (configuration not stated) gave M1 antagonist 0.86, MMP13 inh 1, M1 agonist 15*, MKP-1 inh -8, Hsp90 inh -18 and Cdc25B inh -2.
Screening CC1CC1C(=O)OCc1cc(=O)n2cc(Br)ccc2n1 (configuration not stated) returned M1 antagonist 0.061, MMP13 inh 1, M1 agonist -0.23, MKP-1 inh 26, Hsp90 inh 0 and Cdc25B inh -13.
For NC[C@@H]1O[C@H](C23CC4CC(CC(C4)C2)C3)Cc2c1ccc(O)c2O the results were Hsp90 inh 78*.
For Cc1cc(NC(=O)CN2CC3CC(C2)c2cccc(=O)n2C3)nc2c1c(=O)oc1ccccc12 (configuration not stated) the results were M1 antagonist -0.37, MMP13 inh 0, M1 agonist -0.25, MKP-1 inh 13, Hsp90 inh -5 and Cdc25B inh -5.
Screening O=S(=O)(Cc1ccc(Cl)cc1)Nc1ccc2c(c1)OCO2 returned M1 antagonist 0.42, MMP13 inh 2, M1 agonist 1, MKP-1 inh -3, Hsp90 inh 56* and Cdc25B inh -2.
For Cc1ccc(S(=O)(=O)N2CCN(C(=O)CCC(=O)N3CCc4ccccc43)CC2)cc1 the results were M1 antagonist -3.3*, MMP13 inh -1, M1 agonist 1.1, MKP-1 inh 13 and Cdc25B inh -14.
For CCCCOc1ccc(C(=O)Nc2ccc(N3CCN(C(C)=O)CC3)cc2)cc1 the results were M1 antagonist 0.95, MMP13 inh 3, M1 agonist -0.37, MKP-1 inh 4, Hsp90 inh 5 and Cdc25B inh 7.
`O=C(NC1CCCC1)C(c1ccco1)N(Cc1ccccc1)C(=O)c1csnn1` (configuration not stated) gave M1 antagonist -0.19, MMP13 inh -3, M1 agonist -0.23, MKP-1 inh 4, Hsp90 inh 0 and Cdc25B inh -7.
Screening CC(C)C(OC(=O)c1cccs1)C(=O)NCc1cccs1 (configuration not stated) returned M1 antagonist -0.05, MMP13 inh 0, M1 agonist -0.41, MKP-1 inh -23, Hsp90 inh -1 and Cdc25B inh -16.
For Cc1nc(N)sc1-c1csc(Nc2ccc(Cl)cn2)n1 the results were M1 antagonist -0.14, MMP13 inh 16*, M1 agonist -0.5, MKP-1 inh 15, Hsp90 inh -4 and Cdc25B inh 9.
O=C(c1cc2ccccc2o1)N1CCCCCC1 was read as M1 antagonist -0.28, MMP13 inh 1, M1 agonist 0.39, MKP-1 inh -7, Hsp90 inh -16 and Cdc25B inh -4.
`Cc1nnc2ccc(N3CCC(C(N)=O)(N4CCCCC4)CC3)nn12` gave M1 antagonist 0.069, MMP13 inh 3, M1 agonist 1.6, MKP-1 inh 6, Hsp90 inh 0 and Cdc25B inh 0.
CCCCC(=O)Nc1cccc(-c2nc3ncccc3o2)c1 was read as M1 antagonist 0.17, MMP13 inh -64, M1 agonist 1.1, MKP-1 inh -1, Hsp90 inh 15 and Cdc25B inh -6.
For CCCc1ccc(OCc2ccc(C(=O)N3CCN(c4ccccn4)CC3)o2)c(OC)c1 the results were M1 antagonist -0.69, MMP13 inh -2, M1 agonist 5.5*, MKP-1 inh 12, Hsp90 inh -1 and Cdc25B inh -21.
Screening CN1[C@@H](CC(=O)c2ccccc2)CCC[C@H]1C[C@H](O)c1ccccc1 returned M1 antagonist -8.4*, MMP13 inh -5, M1 agonist 34*, MKP-1 inh -15, Hsp90 inh -2 and Cdc25B inh -3.
C=CCn1c(NC(=O)c2ccccc2)c(C#N)c2nc3ccccc3nc21 was read as M1 antagonist -0.7, MMP13 inh -78, M1 agonist 21*, MKP-1 inh 36, Hsp90 inh 63* and Cdc25B inh 25.
`CC(C)CN1C(=O)NC(NC(=O)c2ccco2)(C(F)(F)F)C1=O` (configuration not stated) gave M1 antagonist 0.0041, MMP13 inh -2, M1 agonist -0.019, MKP-1 inh 4, Hsp90 inh 94* and Cdc25B inh 7.
Screening CCn1c(CNC(=O)c2cccc(C)c2)nc2ccccc21 returned M1 antagonist -0.0034, MMP13 inh -1, M1 agonist -0.52, MKP-1 inh -1, Hsp90 inh -1 and Cdc25B inh -7.
Screening COc1ccc(N(C(=O)Cn2nnc3ccccc32)C(C(=O)NCc2ccco2)c2ccc(C)o2)cc1 (configuration not stated) returned M1 antagonist 0.94, MMP13 inh 1, M1 agonist -0.017, MKP-1 inh 1, Hsp90 inh -3 and Cdc25B inh 2.
For COc1ccc(CN2CC(C(=O)NCCCN3CCOCC3)CC2=O)cc1 (configuration not stated) the results were M1 antagonist 0.17, MMP13 inh -7, M1 agonist 0.077, MKP-1 inh 22, Hsp90 inh 0 and Cdc25B inh 65*.
O=S(=O)(NCCNC/C=C/c1ccc(Br)cc1)c1cccc2cnccc12 was read as Hsp90 inh -4.
Screening CC(NC(=O)c1ccc2c(c1)OCO2)C1CCCO1 (configuration not stated) returned M1 antagonist -0.77, MMP13 inh -1, M1 agonist -0.086, MKP-1 inh 56* and Cdc25B inh -16.

Screening data from PubChem.
